A selection: hits, their analogues and other compounds. The true share with any hit is near 7.4%.
p53 reactivation: mutant p53 re-activation in reporter cells. 0.063% of 320,000 active. Potency, µM (top dose mostly 92.2 µM), for inactives: at the top dose activity change, positive = activation, hits mostly activators. H1299 p53-A138V BP100-luciferase reporter, luminescence, 24 h; further: % of control where 0% means no effect; nearly all actives have a fitted effect of over 45% in size
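H1299 (p53-null), stable ts p53-A138V + BP100-Luc; 1000 cells/well, Opti-MEM/10% FBS; cpd 4 pt, 1:5; 24 h, 37 deg C, 5% CO2; detection reagent 10 min RT; luminescence.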
SMN2 splice enh: increases expression of the SMN2 splice variant | HEK293 SMN2-luciferase splicing reporter, luminescence, 30-36 h | Potency, µM (top dose mostly 46.1 µM), for inactives: top-dose activity change, positive = activation, hits mostly activators | 2.8% of 210,000 active | AID 1458; further: % of control where 0% means no effect; nearly all actives have a fitted effect of over 55% in size
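qHTS luciferase splicing reporter: luminescence rises when SMN2 exon 7 is included in transfected HEK293 cells. Compound exposure lasted 30-36 h at 37C, with 4.5 mM final sodium butyrate as control, followed by a ONE-Glo read.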
NPC1 prom act: activates the NPC1 promoter; Huh7 NPC1 promoter luciferase reporter, 24 h; 2.4% of 320,000 active; Potency, µM (doses to about 9.22 µM), for the others: at the top dose activation, usual class: activators; further: % of control where 0% means no effect; nearly all actives have a fitted effect of over 60% in size
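In 1536-well qHTS, Huh7 cells harboring an NPC1 promoter–luciferase construct received compound for 24 h; activation was quantified by luminescence following luciferase reagent addition.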
ELG1 genotoxic: inducers of genotoxicity in HEK293T ELG1-luciferase cells. HEK293T ELG1-luciferase reporter, luminescence, 16 h. Potency, µM (doses to about 46 µM), for inactives: top-dose activity change, positive = activation, actives largely listed as activators. 1.3% of 330,000 active. AID 504466; further: % of control where 0% means no effect; nearly all actives have a fitted effect of over 60% in size
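DMSO vehicle served as control against compound-treated ELG1-luciferase HEK293T cells; exposure lasted 16 hr at 37 °C and 5% CO2, followed by ONE-Glo luminescence detection after 30 min.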
FLuc counter: firefly luciferase modulation, counter-screen for miR-21 project | P08659 | purified FLuc, Km substrates, luminescence inhibition | AID 588342 | Potency, µM (titrated, usually from 57.5 µM), for inactives: top-dose activity change, negative = inhibition, hits mostly inhibitors | 6.9% of 360,000 active;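 further: plate controls were vehicle for no effect and reference inhibitor for full effect; nearly all actives have a fitted effect of over 55% in size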
Target sequence (P08659 whole entry, looked up): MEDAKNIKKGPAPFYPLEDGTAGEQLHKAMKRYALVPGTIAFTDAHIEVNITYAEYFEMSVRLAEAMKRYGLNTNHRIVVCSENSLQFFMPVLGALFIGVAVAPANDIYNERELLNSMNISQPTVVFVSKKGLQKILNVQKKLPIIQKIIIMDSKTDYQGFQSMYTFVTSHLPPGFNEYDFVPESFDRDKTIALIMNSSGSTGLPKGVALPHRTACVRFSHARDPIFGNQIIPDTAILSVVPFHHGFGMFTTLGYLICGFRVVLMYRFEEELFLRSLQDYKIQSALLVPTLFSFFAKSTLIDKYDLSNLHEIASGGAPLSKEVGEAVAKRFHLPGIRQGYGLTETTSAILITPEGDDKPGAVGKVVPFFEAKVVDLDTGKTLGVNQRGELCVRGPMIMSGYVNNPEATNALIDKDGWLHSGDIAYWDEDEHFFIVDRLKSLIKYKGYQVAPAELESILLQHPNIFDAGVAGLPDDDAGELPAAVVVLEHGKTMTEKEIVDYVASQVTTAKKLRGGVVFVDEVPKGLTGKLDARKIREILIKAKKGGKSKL
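Purified P. pyralis luciferase, 10 nM final, with Km-level 10 uM D-luciferin and 10 uM ATP in 50 mM Tris acetate pH 7.5, 10 mM Mg acetate, 0.01% Tween-20, 0.05% BSA; 6-point qHTS titration about 60 µM downward; luminescence read.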
Rab9 promoter act: activators of Rab9 promoter; Huh7 Rab9 promoter-luciferase reporter, luminescence, 24 h; Potency, µM (titrated, usually from 9.22 µM), for inactives: at the top dose activation, negative = inhibition, actives largely listed as activators; 2.8% of 320,000 active; AID 485297; further: % of control where 0% means no effect; nearly all actives have a fitted effect of over 60% in size
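Quantitative HTS format; Huh7 Rab9-luciferase reporter cells (1500/well) receive compound 2 h post-plating, incubate 24 h at 37 °C, then get luciferase reagent for 10 min before luminescence reading.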
The depositor's hits bear a star; ? = inconclusive; · = no result given; [ ] = dose if it differs, or a comment. The call rests on the fitted dose curve; in most records, active means well fitted curve in the direction sought with a large enough effect; inconclusive means small, poorly fitted or top-dose-only effect, or another doubt; inactive means no such curve, though single readings can be large; an effect the other way counts as inactive or inconclusive. Potency means the concentration at half of the fitted maximal effect.

SMILES	p53 reactivation	SMN2 splice enh	NPC1 prom act	ELG1 genotoxic	FLuc counter	Rab9 promoter act
CCNc1nc(NC(C)CC)nc(Oc2ccc(OCC)nn2)n1 (centres undefined)	-3%	5.6µM*	-9%	?	-2%	-3%
CCCCC1CCC(CCCC(C)CCC(=O)O)CC1 (centres undefined)	·	-8%	·	·	27µM*	·
CCSC1=NC2(CCN(C(=O)NC3CCCCC3)CC2)N=C1c1ccc(C)cc1	·	·	·	·	2%	·
CCCN(CCC)CCc1cccc2c1CC(=O)N2	·	15%	2%[46.1 µM]	·	·	12%[46.1 µM]
N#C/C(=C(/O)c1ccc(F)cc1)c1nc2ccccc2s1	3%	-35%	2.5µM*	-2%	9.5µM*	2.5µM*
CCOc1ccc(/C=N/N(C)c2ccccc2)cc1OC	?	25µM*	?	4.6µM*	4.8µM*	3.2µM*
CCc1nnc(NC(=O)c2ccc(Br)o2)s1	4%	·	18%	13%	?	?
CCc1ccc(-c2cnc3ccccc3n2)cc1NC(=O)CNC(=O)c1ccccc1	?	·	3.5µM*	3.7µM*	2.7µM*	4µM*
CC(=O)c1cccc2c(O)c(C3=Nc4ccccc4C3=O)[nH]c12	?	0.56µM*	2.8µM*	?	3.4µM*	0.63µM*
CC(=O)Nc1ccc(C(=O)CSc2ncn(-c3ccccc3)n2)cc1	7%	7.1µM*	18%	?	-10%	19%
CCc1cccc(NC(=O)c2coc(=O)c3ccccc23)c1	·	12%	·	·	11µM*	·
CCCCc1cc(=O)oc2cc(C)cc(OCC(=O)Nc3ccccn3)c12	?	·	2µM*	?	8.5µM*	2.5µM*
CCOc1ccc(NC(=O)CSc2ncc3c(n2)-c2ccc(Cl)cc2N(Cc2ccccc2)S3(=O)=O)cc1	·	·	·	·	2%	·
COc1ccc(/C=N/NC(=O)c2ccc3c(c2)OCO3)cc1	3%	·	27%	10%	5.4µM*	26%
CC(Sc1nc(-c2ccccc2)c(C#N)c(=O)[nH]1)C(=O)Nc1ccc(F)cc1 (centres undefined)	·	·	·	·	17µM*	·
COc1ccccc1CNC(=O)CN1c2cccc3cccc(c23)S1(=O)=O	2%	·	1%	-1%	24µM*	-7%
COc1cccc(-c2nc(-c3ccc4c(c3)NC(=O)CO4)cs2)c1	2%	?	?	11%	?	?
OC[C@H]1O[C@H](n2cnc3c(N[C@H]4CCC[C@@H]4O)ncnc32)[C@H](O)[C@@H]1O	·	·	8%[46.1 µM]	·	·	3%[46.1 µM]
Cc1cccc(NS(=O)(=O)c2ccc3c(c2)CCN3C(=O)C2CC2)c1C	·	-24%	·	·	?	·
CN1CCN(C(=O)c2ccc(COc3cc(Cl)ccc3Cl)o2)CC1	3%	·	-1%	6%	-3%	-4%
Cc1ccc(-n2nnnc2C(Cl)(Cl)c2nnnn2-c2ccc(C)cc2)cc1	2%	-14%	-2%	-2%	?	-8%
Cc1occc1-c1nnc(SC(C)C(=O)Nc2ccccc2F)o1 (centres undefined)	23%	·	?	?	2%	2.8µM*
O=C(N/N=C/c1cccc(OC(=O)c2ccc3c(c2)OCO3)c1)c1cncc(Br)c1	?	16µM*	19%	13%	-5%	?
COC(=O)c1ccc(NC(=O)Nc2ccc(F)cc2F)cc1	7%	20µM*	?	?	7.6µM*	3.5µM*
COc1ccc(NC(=O)CC(C)n2ccnc2)cc1 (centres undefined)	-1%	·	2%	-1%	0%	-2%
SMILES	p53 reactivation	SMN2 splice enh	NPC1 prom act	ELG1 genotoxic	FLuc counter	Rab9 promoter act
CCCCCc1ccc(-c2ccc(OC)cc2)nc1	0%	·	0%	-13%	?	-9%
CCOc1cc(CNC(=O)c2cc(-c3ccc(Cl)s3)nc3ccccc23)ccc1OC	·	-9%	·	·	-3%	·
CC(=O)NN1C(=O)/C(=C\c2ccc(O)cc2)SC1=S	2%	·	5%	4%	17µM*	-11%
CC(C)CC(=O)Nc1ccc(-c2nc3ccccc3c(=O)o2)cc1	?	8%	3%	19%	1.7µM*	1%
COC(=O)N/N=C/c1ccc(-c2ccc(Cl)cc2Cl)o1	-2%	·	-3%	5%	?	8%
CC(=O)c1cccc(N/C=C\C(=O)c2ccc(C)cc2)c1	35µM*	6.3µM*	0.79µM*	2.6µM*	0.3µM*	0.79µM*
CC(=O)c1ccc(NC(=O)c2sc(-n3nc(C)c(Cc4ccccc4)c3C)nc2C)cc1	·	·	·	·	0%	·
CCc1ccc(/C=N/NC(=O)c2cc(C3CC3)nc3ccc(Br)cc23)s1	3%	-6%	-23%	-3%	1%	-14%
CCCC(=O)N1CCN(c2nc3ccc(CC)cc3s2)CC1	22%	·	?	13%	13µM*	?
O=C(Cc1ccc(F)cc1)N/N=C/c1ccc(-c2ccc(Cl)c(C(=O)O)c2)o1	-1%	11%	-1%	-1%	?	-2%
CC(C)(C)OC(=O)N/N=C\C=C\c1ccc2c(c1)OCO2	?	-15%[1.84 µM]	4µM*	?	7.6µM*	1.6µM*

High-throughput results as filed in PubChem BioAssay.
